Source: PubChem BioAssay (NCI)
The panel holds about 83,000 compounds, 20% with a hit somewhere; the sample as a whole holds those more often.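 How to read the values: 0–100, growth inhibition (40 = 60% inhibited); 0, no net growth; -100 to 0, cell death (-40 = 40% of starting cells died; -100 = all dead).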 Values without a mark were called inactive. The source made the active and inactive calls. How the source made its calls: active means growth percent below 10; inactive means the rest.

tested on: SF-295 CNS; test: NCI-60 one-dose screen, 48 h (100 = growth as untreated, 0 = no growth, -100 = all killed); settings: 10 µM unless noted

Compound | growth
CCN1CCN(/C(=N\c2sc(-c3ccccc3)nc2-c2ccccc2)c2ccccc2)CC1 | 111%
CCCCN1C(=O)/C(=c2\sc3n(c2=O)C2C(NN=3)N(CC)C(=O)N2CC)c2cc(Cl)ccc21 (stereo not drawn) | 62.3%
O=C1C2=C(C(=O)c3c(O)cccc31)C(c1ccco1)c1sc(=O)[nH]c1S2 (stereo not drawn) | -15.6% (active)
COc1cc(/C=C/C(=O)c2ccc(C(F)(F)F)cc2)ccc1Oc1nc(NCCO)nc(N2CCOCC2)n1 | 96%
OC1CCN(CCCOc2c3ccc(Cl)cc3nc3c2oc2ccc(Cl)cc23)CC1 | 17.8%
Nc1c(C(=O)Nc2ccc(Cl)cc2)sc2nc(-c3cnccn3)cc(-c3cccs3)c12 | 59%
O=C(N/N=C/c1ccc([N+](=O)[O-])o1)c1[nH]c2ccc(Br)cc2c1-c1ccccc1 | 21.3%
Cc1ccc(-c2nc(C(Cl)Cl)nc3cc(-c4ccccc4)nn23)cc1 | 10.3%
CCOC(=O)c1c(NC(=O)c2cccc(C(F)(F)F)c2)sc2cc(O)ccc12 | 102%
OC1CCN(CCCOc2c3ccccc3nc3c2oc2ccccc23)CC1 | -14.7% (active)
COc1ccc(C(=O)/C=C/c2ccc(OCc3ccc(Cl)cc3)c(OC)c2)cc1OC | 68.3%
CN(C)CCCNc1c2ccccc2nc2c1oc1ccc(Cl)cc12 | 24.6%
COc1ccc(NC2=CC(=O)C(C)=C(C)C2=O)cc1 | 105%
COc1ccc(-n2c(SCC(=O)Nc3ccc(-c4nc5ccccc5[nH]4)cc3)nc3ccccc3c2=O)cc1 | 16.2%
C/C(=N\NC(N)=O)c1c(O)sc(=O)[nH]c1=O | 96.3%
OC1CCN(CCCOc2c3ccc(Cl)cc3nc3c2oc2ccccc23)CC1 | -23.2% (active)
NS(=O)(=O)c1ccc(Nc2nc(Nc3ccccc3)nc(-n3nc(-c4ccccc4)cc3-c3ccccc3)n2)cc1 | 34.3%
COc1cc(OC)c(C2C(Cl)C(=O)N2Nc2ncnc3ccccc23)cc1OC (stereo not drawn) | 102%
CN(C)CCCOc1c2ccc(Cl)cc2nc2c1oc1ccc(Cl)cc12 | 11.9%
Cc1[nH]nc2ncc(C#Cc3cncc(C(=O)Nc4ccc(CN5CCN(C)CC5)c(C(F)(F)F)c4)c3)cc12 | 34.2%

Compound | growth
CC1=C(C)C(=O)C(Nc2cccc(C(F)(F)F)c2)=C(Cl)C1=O | 96.2%
Cn1cc(-c2cc(N)n3nc(-c4cn(C)c5ccc(Br)cc45)cc3n2)c2cc(Br)ccc21 | 105%
O=c1[nH]c2ccc(Cl)cc2cc1CSc1ccccc1Nc1nccc(-c2ccc(Cl)cc2)n1 | 96.3%
COc1ccc(-c2nc3ccc(-c4nnc(SCC(=O)Nc5ccc(C(=O)/C=C/c6ccccc6)cc5)o4)cc3[nH]2)cc1OC | 94.9%
N#Cc1nc(-c2ccccc2)oc1S(=O)(=O)N1CCN(CCc2ccccn2)CC1 | 99.2%
CN1CCN(Cc2ccc(NC(=O)c3cncc(C#Cc4cnc5[nH]ncc5c4)c3)cc2C(F)(F)F)CC1 | 35.4%
COc1cc(/C=C/C(=O)c2ccc(F)cc2)ccc1Oc1nc(NCCO)nc(N2CCOCC2)n1 | 93.2%
Clc1ccc2c(OCCCN3CCOCC3)c3oc4ccccc4c3nc2c1 | 26%
O=C(c1ccc(O)cc1)C1[C@H](c2ccc(Cl)cc2)[C@@H](c2ccccc2)NC12C(=O)Nc1ccc(Cl)cc12 (stereo partly drawn) | 41.1%
Nc1cc(-c2c[nH]c3ccccc23)nc2cc(-c3c[nH]c4ccccc34)nn12 | 34.8%
Oc1c(Cl)cc(Cl)c2ccc(CN3CCCCC3)nc12 | 26.5%
CN(C)CCCOc1c2ccc(Cl)cc2nc2c1oc1ccccc12 | -19.2% (active)
CS(=O)(=O)c1ccc(-c2nc3ccccn3c2/C=N/Nc2nc(-c3ccc(Br)cc3)cs2)cc1 | 102%
C=CCn1c(SCC(=O)c2ccc(Br)cc2)nnc1-c1c[nH]c2ccccc12 | 93.2%
COc1cc(/C=C/C(=O)c2ccccc2)ccc1Oc1nc(NCCO)nc(N2CCOCC2)n1 | 99.7%
COC1CCN(Cc2ccc3c(NNC(=O)c4cnccn4)nc4cc(F)ccc4n23)C1 (stereo not drawn) | 21.4%
CC(C)NC(=O)c1cc(-c2ccc(NC(=O)Nc3ccc(N4CCOCC4)c(C(F)(F)F)c3)cc2)nc2cccnc12 | 1.17% (active)
O=C(N/N=C/c1ccco1)c1[nH]c2ccc(Br)cc2c1-c1ccccc1 | 21.8%
O=C(CSc1nccc(=O)[nH]1)Nc1ccc(-c2nc3ccccc3[nH]2)cc1 | 115%

tested on: SF-539 CNS; test: as above; settings: 10 µM unless noted

Compound | growth
CCN1CCN(/C(=N\c2sc(-c3ccccc3)nc2-c2ccccc2)c2ccccc2)CC1 | 87.8%
CCCCN1C(=O)/C(=c2\sc3n(c2=O)C2C(NN=3)N(CC)C(=O)N2CC)c2cc(Cl)ccc21 (stereo not drawn) | 59.4%
O=C1C2=C(C(=O)c3c(O)cccc31)C(c1ccco1)c1sc(=O)[nH]c1S2 (stereo not drawn) | -24% (active)
COc1cc(/C=C/C(=O)c2ccc(C(F)(F)F)cc2)ccc1Oc1nc(NCCO)nc(N2CCOCC2)n1 | 98.2%
OC1CCN(CCCOc2c3ccc(Cl)cc3nc3c2oc2ccc(Cl)cc23)CC1 | -74.1% (active)
Nc1c(C(=O)Nc2ccc(Cl)cc2)sc2nc(-c3cnccn3)cc(-c3cccs3)c12 | 12.2%
O=C(N/N=C/c1ccc([N+](=O)[O-])o1)c1[nH]c2ccc(Br)cc2c1-c1ccccc1 | 4.34% (active)
Cc1ccc(-c2nc(C(Cl)Cl)nc3cc(-c4ccccc4)nn23)cc1 | 34.4%
CCOC(=O)c1c(NC(=O)c2cccc(C(F)(F)F)c2)sc2cc(O)ccc12 | 89.7%
OC1CCN(CCCOc2c3ccccc3nc3c2oc2ccccc23)CC1 | -12.5% (active)
COc1ccc(C(=O)/C=C/c2ccc(OCc3ccc(Cl)cc3)c(OC)c2)cc1OC | 71.8%
CN(C)CCCNc1c2ccccc2nc2c1oc1ccc(Cl)cc12 | 18.3%
COc1ccc(NC2=CC(=O)C(C)=C(C)C2=O)cc1 | 105%
COc1ccc(-n2c(SCC(=O)Nc3ccc(-c4nc5ccccc5[nH]4)cc3)nc3ccccc3c2=O)cc1 | -77.3% (active)
C/C(=N\NC(N)=O)c1c(O)sc(=O)[nH]c1=O | 94.6%
OC1CCN(CCCOc2c3ccc(Cl)cc3nc3c2oc2ccccc23)CC1 | -76.1% (active)
NS(=O)(=O)c1ccc(Nc2nc(Nc3ccccc3)nc(-n3nc(-c4ccccc4)cc3-c3ccccc3)n2)cc1 | 37.2%
COc1cc(OC)c(C2C(Cl)C(=O)N2Nc2ncnc3ccccc23)cc1OC (stereo not drawn) | 104%
CN(C)CCCOc1c2ccc(Cl)cc2nc2c1oc1ccc(Cl)cc12 | 16.5%
Cc1[nH]nc2ncc(C#Cc3cncc(C(=O)Nc4ccc(CN5CCN(C)CC5)c(C(F)(F)F)c4)c3)cc12 | -3.8% (active)

Compound | growth
CC1=C(C)C(=O)C(Nc2cccc(C(F)(F)F)c2)=C(Cl)C1=O | 93.4%
Cn1cc(-c2cc(N)n3nc(-c4cn(C)c5ccc(Br)cc45)cc3n2)c2cc(Br)ccc21 | 85.2%
O=c1[nH]c2ccc(Cl)cc2cc1CSc1ccccc1Nc1nccc(-c2ccc(Cl)cc2)n1 | 89.1%
COc1ccc(-c2nc3ccc(-c4nnc(SCC(=O)Nc5ccc(C(=O)/C=C/c6ccccc6)cc5)o4)cc3[nH]2)cc1OC | 83.7%
N#Cc1nc(-c2ccccc2)oc1S(=O)(=O)N1CCN(CCc2ccccn2)CC1 | 68.7%
CN1CCN(Cc2ccc(NC(=O)c3cncc(C#Cc4cnc5[nH]ncc5c4)c3)cc2C(F)(F)F)CC1 | 13%
COc1cc(/C=C/C(=O)c2ccc(F)cc2)ccc1Oc1nc(NCCO)nc(N2CCOCC2)n1 | 88.2%
Clc1ccc2c(OCCCN3CCOCC3)c3oc4ccccc4c3nc2c1 | 22.9%
O=C(c1ccc(O)cc1)C1[C@H](c2ccc(Cl)cc2)[C@@H](c2ccccc2)NC12C(=O)Nc1ccc(Cl)cc12 (stereo partly drawn) | 66.4%
Nc1cc(-c2c[nH]c3ccccc23)nc2cc(-c3c[nH]c4ccccc34)nn12 | 32.4%
Oc1c(Cl)cc(Cl)c2ccc(CN3CCCCC3)nc12 | 29.1%
CN(C)CCCOc1c2ccc(Cl)cc2nc2c1oc1ccccc12 | -58.9% (active)
CS(=O)(=O)c1ccc(-c2nc3ccccn3c2/C=N/Nc2nc(-c3ccc(Br)cc3)cs2)cc1 | 105%
C=CCn1c(SCC(=O)c2ccc(Br)cc2)nnc1-c1c[nH]c2ccccc12 | 91.8%
COc1cc(/C=C/C(=O)c2ccccc2)ccc1Oc1nc(NCCO)nc(N2CCOCC2)n1 | 94.2%
COC1CCN(Cc2ccc3c(NNC(=O)c4cnccn4)nc4cc(F)ccc4n23)C1 (stereo not drawn) | 4.26% (active)
CC(C)NC(=O)c1cc(-c2ccc(NC(=O)Nc3ccc(N4CCOCC4)c(C(F)(F)F)c3)cc2)nc2cccnc12 | 20.9%
O=C(N/N=C/c1ccco1)c1[nH]c2ccc(Br)cc2c1-c1ccccc1 | -15.1% (active)
O=C(CSc1nccc(=O)[nH]1)Nc1ccc(-c2nc3ccccc3[nH]2)cc1 | 98.9%
